Results reported in PubChem BioAssay AID592 (National Center for Advancing Translational Sciences (NCATS), 2007).
Values joined by “and” are separate entries in the source; they are usually repeats but may differ in a detail not shown here. Equal values may be shown once. Fewer than 10 of roughly 59,000 compounds were called active. No rule for the calls is given here. These entries were drawn from the full list.

experiment: qHTS Assay for Spectroscopic Profiling in A647 Spectral Region; conditions: Compound fluorescence, A647 channel (570/671 nm), Tris buffer; stronger effect = higher value
Description: NIH Molecular Libraries Screening Centers Network [MLSCN] NIH Chemical Genomics Center [NCGC] […] Occasionally, the artifactual effect may originate from the compounds own spectral or other biophysical properties which generally tend to track its assay concentration. Pre-screening/profiling the library with respect to the compounds spectral properties should help one exclude false positives early on. While the most informative fluorescent profiling data set is obtained by performing a full excitation and emission scan of each well by using a monochromator-based plate reader, such an approach is practical only on a very limited scale as scanning each well requires long time. An alternative approach, applied here, is to perform plate reader scans using selected excitation and emission wavelength pairs to generate a multidimensional relational database that correlates compound concentration and the respective relative fluorescence intensity at a given wavelength set. A standard curve of Alexa 647 (A647) present on each plate as six-point concentration series, was used to compute a normalized fluorescence response, termed dye-equivalent concentration, for each compound at each concentration.
NCGC Assay Protocol Summary: Buffer: 100 mM Tris buffer, pH 8.0 Dye standard plate: The wells in columns 1 through 4 of a Kalypsys polypropylene 1536-well compound plate were filled with standard solutions of fluorophore corresponding to the spectral region of interest. Solutions of A647 were placed in the following wells: AC1, AD1: 3 mM, AC2, AD2: 300 uM, AC3, AD3: 30 uM, AC4, AD4: zero (DMSO), AE1, AF1: 3 uM, AE2, AF2: 900 nM, AE3, AF3: 300 nM, AE4, AF4: zero (DMSO). Assay Steps: Six uL of buffer were dispensed to 1536-well Greiner black plates. Compounds and dye standards (23 nL) were transferred via Kalypsys PinTool. The plates were incubated for 15 min at room temperature, and then read on ViewLux (Perkin-Elmer) High-throughput CCD imager using 570 nm and 671 nm excitation and emission filter set. Keywords: NIH Roadmap, MLSCN, MLI, MLSMR, qHTS, NCGC, A647, A-647, Fluorescent Profiling.

Max dye-equivalent concentration, inactive:
CCOc1cc(CO)ccc1OCC(=O)N1CCCCC1 5.6 nM
COC(=O)Nc1c(C)n(C)n(-c2ccccc2)c1=O 1 nM
CCN(CC)C(=O)C1CCC(C)(C(=O)O)C1(C)C (centres undefined) 5.6 nM
O=C(O)c1c(Br)c(Br)c(Br)c(Br)c1C1c2ccc(O)cc2Oc2cc(O)ccc21 1 nM
O=C(Nc1ccon1)c1cccc(Cl)c1 1 nM
Cc1cccc2cc(CN(Cc3ccc4c(c3)OCO4)Cc3nnnn3C3CCCC3)c(=O)[nH]c12 1 nM
COCCCn1c(CCC(=O)O)ccc1-c1ccc(F)cc1 26 nM
COCCn1nnnc1CN1CCC(NC(=O)Nc2cccc(OC)c2)CC1 41 nM
O=C(O)[C@@H](S)[C@H](S)C(=O)O 1.2 nM
COCCCNC(=O)CSc1nc2ccc(N3CCOCC3)cc2c(=O)n1CCc1ccccc1 19 nM
Cc1ccc(-c2noc(CSc3nnc(-c4ccccc4)n3C)n2)cc1 17 nM
COc1ccc(C2OC(=O)CC2C(=O)NC(C)C)cc1 (centres undefined) 2.6 nM
Cc1cc(Cl)c(S(=O)(=O)NCC2CCCO2)cc1OCC(N)=O (centres undefined) 1 nM
CC1(N2CCOCC2)CC2(O)C(=[N+]1[O-])CCc1nonc12 (centres undefined) 31 nM
Cc1ccc(C(=O)O)cc1S(=O)(=O)NCC1CCCO1 (centres undefined) 1 nM
O=C(c1ccncc1)N1CCC2(CCCN(C(c3ccccc3)c3ccccc3)C2)CC1 10 nM
C[C@@H]1CC[C@H]2[C@H](C)[C@H]3[C@H](C[C@H]4[C@@H]5CC=C6C[C@@H](O)CC[C@@]6(C)[C@@H]5C[C@@H](O)[C@]34C)N2C1 2.4 nM
Cn1nnnc1SCC(=O)N1CCN(C(c2ccccc2)c2ccccc2)CC1 1 nM
CCCC(C)n1[nH]c(=O)c2c(C)cc(C)nc21 (centres undefined) 16 nM
N#Cc1c2c(c(-c3ccccc3)[nH]c1=O)CCCC2 55 nM
Cc1ccccc1C(=O)Nc1cccc(-c2nnc(SCC(=O)O)n2C)c1 18 nM
O=C(Nc1ccccc1C(=O)N1CCOCC1)C1CCC(=O)N1C1CCCC1 (centres undefined) 14 nM
O=S(=O)(c1ccccc1)N(CC(O)CN1CCCCC1)c1ccccc1 (centres undefined) 1 nM
CCC(C)(C)n1nnnc1C(c1cccs1)N1CCN(Cc2ccccc2)CC1 (centres undefined) 35 nM
Cc1c(C(=O)Nc2ccccc2Cl)oc2ccc(S(=O)(=O)N3CCC4(CC3)OCCO4)cc12 45 nM
CCC(Oc1ccccc1)C(=O)NCc1cccnc1 (centres undefined) 1.3 nM
CC(C)OC(=O)c1sc2nc3c(cc2c1N)C(=O)CCC3 12 nM
Cn1cc(-c2nc3cncnc3n(-c3ccccc3)c2=O)c2ccccc21 1 nM
O=C(/C=N/O)Nc1ccccc1 1 nM
CCOC(=O)N1CCN(S(=O)(=O)c2ccc(C(=O)Nc3ccc(F)cc3F)cc2)CC1 29 nM
COc1ccccc1N1CCN(CCCCOc2ccc(F)cc2)CC1 1 nM
COc1ccc2nc(N3CCCC(O)C3)c(C#N)cc2c1 (centres undefined) 22 nM
CCCCN(CC)CCCNC(=O)CS(=O)(=O)Cc1nc(-c2cccc(OC)c2)oc1C 1 nM
COC(=O)c1ccccc1NC(=O)CN(Cc1ccccc1)S(C)(=O)=O 1 nM
COc1cccc(OC)c1OCCN1CCN(C(=O)c2ccco2)CC1 1 nM
Cc1cc(Cl)ccc1N1C(=O)CC(SCCC(=O)O)C1=O (centres undefined) 1 nM
COc1ccc(CC(=O)Nc2c3c(nn2-c2cccc(Cl)c2)CS(=O)C3)cc1 (centres undefined) 12 nM
Cc1c(C(=O)OCc2cc(=O)n3cc(Br)ccc3n2)oc2ccccc12 28 nM
CCOC(=O)N1CCN(C(=O)c2cn(C)c3ccc(S(=O)(=O)N4CCCC4)cc3c2=O)CC1 21 nM
Cc1cc(NC(=O)COc2ccc(Cl)cc2Cl)n(CCC#N)n1 18 nM
Cc1ccc(S(=O)(=O)NCc2cn3ccsc3n2)c(C)c1 18 nM
CCOc1cc(-c2nc3cc(C)ccn3c2NCC2CCCO2)ccc1O (centres undefined) 14 nM
CC(C)C(C(=O)NC1CCCCC1)N(CC1CCCO1)C(=O)CNS(=O)(=O)c1ccc(F)cc1 (centres undefined) 1 nM
COc1ccccc1N1CCN(c2nc3ccccc3n3nnnc23)CC1 42 nM
O=C(c1cccc(F)c1)N1CCC2(CC1)CCN(c1ccccc1)CC2 1.1 nM
COc1ccccc1CNCc1cccs1 25 nM
O=C(CN1C(=O)COc2ccccc21)NCCN1CCc2ccccc2C1 23 nM
CC(C)CCNC(=O)C(C)N(C(=O)Cn1nnc(-c2ccc(F)cc2)n1)C1CCCC1 (centres undefined) 1 nM
CN1CCN(S(=O)(=O)c2ccc(NC(=O)c3ccco3)cc2)CC1 3.8 nM
CCOC(=O)CSc1nc2sc3c(c2c(=O)[nH]1)CC(C)(C)OC3 2.2 nM
Cc1cc(=O)oc(C)c1C(=O)Nc1cnc2ccccc2c1 5.4 nM
CN(C)CCSc1nc(N)c2c3c(sc2n1)COC(C)(C)C3 6.7 nM
Cc1ccc(C(=O)CSc2nnc(Cn3nnc4ccccc43)n2C)cc1 15 nM
CCCc1cc(=O)n2[nH]c(SCc3ccccc3)nc2n1 28 nM
O=C(c1ccco1)N(Cc1nc2ccccc2c(=O)[nH]1)C1CCCC1 41 nM
COC(=O)[C@H](CCSC)NC(=O)Nc1ccc(OC)cc1 5.2 nM
CC[N+](C)(CC)CCC[n+]1c(-c2ccccc2)c2cc(N)ccc2c2ccc(N)cc21 1.7 nM
O=c1c(CCc2ccccc2)nc2cnc(N3CCNCC3)nc2n1Cc1cccs1 1 nM
O=C(OCC(=O)N1CCN(C(=O)c2ccco2)CC1)c1ccccc1Cc1ccccc1 7.2 nM
CCOc1ccccc1N=C1NC(=O)CS1 4.1 nM
CCOC(=O)C1CCN(C(c2cc3cc(C)cc(C)c3[nH]c2=O)c2nnnn2C2CCCCC2)CC1 (centres undefined) 1 nM
CCCSC1=C(C#N)C(c2ccccc2C)C(C(=O)OC)C(=O)N1 (centres undefined) 58 nM
COCC(C)n1c(SCc2ccc(C(=O)OC)o2)nc2ccccc2c1=O (centres undefined) 1.6 nM
COC(=O)c1ccc(C2CC(=O)Nc3cc(OC)c(OC)cc32)cc1 (centres undefined) 1 nM
CC(C)c1nc(N2CCOCC2)c(C#N)c2c1COC(C)(C)C2 69 nM
CCCC(=O)Nc1c(O)c2ccccc2[nH]c1=O 1 nM
C=C(C)CSc1nc(N)c2c3c(sc2n1)CCC3 1.9 nM
O=C(OC1CCOC1=O)c1ccc(-c2nc3ccccc3s2)s1 (centres undefined) 1 nM
CCCS(=O)(=O)C(=C1Nc2ccccc2N1)S(=O)(=O)CCC 1 nM
CSc1sc(C)cc1C1C(C#N)=C(N)N(c2cccnc2)C2=C1C(=O)CCC2 (centres undefined) 18 nM
CCN(CC)C(=O)N1CCN(C(=O)c2ccc(C)cn2)CC1 1 nM
CCC(CC)c1nnc(NS(=O)(=O)Cc2ccccc2)s1 5 nM
COC(=O)c1c(NC(=O)c2cccs2)sc2c1CCCC2 1 nM
CC1CCC(NC(=O)c2ccc(N3CCCC3=O)cc2)CC1 (centres undefined) 6 nM
CCCNC(=O)Nc1ccccc1C(=O)Nc1ccc(OC)cc1 1.2 nM
COc1ccccc1-n1nnnc1S(=O)(=O)Cc1ccc(Cl)cc1 37 nM
CCN1C(=O)/C(=C2/Sc3ccccc3N2CCCS(=O)(=O)O)SC1=S 1 nM
CCCCC(=O)Nc1ccc(C(=O)NCCCn2ccnc2)cc1 2.5 nM
CCOC(=O)CNC(=O)CSc1nnc(COc2ccc(Cl)cc2)n1CC 39 nM
N#C/C=C1\Sc2ccccc2C(=O)N1CC(=O)N1CCN(S(=O)(=O)c2ccccc2)CC1 1 nM
N#CC1=C(N)C(C#N)(C#N)[C@H](c2ccsc2)[C@H]2COCC=C12 25 nM
CC(C)C[C@H](NC(=O)[C@@H]1O[C@H]1C(=O)O)C(=O)NCCCCN=C(N)N 60 nM and 51 nM
Cc1ccc2[nH]c3c(c2c1)CN(C(=O)CN1CCN(c2ccccc2)CC1)CC3 12 nM
Cc1ccc(C(C(=O)NC2CCCC2)N(Cc2ccco2)C(=O)CCC(=O)Nc2ccccn2)cc1 (centres undefined) 23 nM
CC(=O)/C(C)=N\O 34 nM
COC(=O)c1cc(C(=O)OC)cc(N2C(=O)CC(N3CCN(c4ccccc4)CC3)C2=O)c1 (centres undefined) 14 nM
CC(=O)Nc1ccc(S(=O)(=O)Nc2nc3n(n2)C(c2ccccc2)CC(=O)N3)cc1 (centres undefined) 16 nM
N#Cc1c(N)sc2c1CCN(C(=O)OCc1ccccc1)C2 36 nM
O=S(=O)(c1cccc(S(=O)(=O)N2CCC(n3nnc4ccccc43)CC2)c1)N1CCCCC1 23 nM
